In the library only some 3.5% were active in any assay of this set; here they are far more common.
Pf apPOL inh – Pf-apPOL DNA polymerase inhibition | AID 1794808 | Recombinant Pf-apPOL, molecular beacon fluorescence, 1.5 h | inhibition, % at 10 µM | 210,000 compounds, 0.25% hits
mHTT-CaM PPI inh – disrupts binding of mutant huntingtin to calmodulin; P42858; AlphaScreen His-mHTT/GST-CaM binding, luminescence; inhibition, % at 15 µM; 190,000 compounds, 3.6% hits; AID 1671202
Of the large screens only hits and unclear results are named; the others gave an inactive call. Rule as the data show it: active = inhibition above about 50%; inactive = the rest.

CCC(=O)N1CCc2c(c(C(=O)NCc3cccc(C)c3)nn2C)C1	none
CCCc1noc(-c2cccnc2N2CCCN(C(=O)Cc3cccc(F)c3)CC2)n1	none
O=C(O)CN1C(=O)/C(=C2/SC(N3CCOCC3)=NC2=O)c2cc(Br)ccc21	none
Cc1ccn2c(NC(=O)CC(C)C)c(-c3ccccc3C)nc2c1	none
O=C(/C=C/c1ccccc1)Nc1c(-c2ccccc2)nc2ccccn12	mHTT-CaM PPI inh 61
O=C(Nc1cccc(-c2ccc3nnc(-c4cccnc4)n3n2)c1)c1ccc(F)cc1F	mHTT-CaM PPI inh 80
Cc1ccnc(N2CCCC(C(=O)NCCCN3CCCc4ccccc43)C2)n1 (stereo unspecified)	mHTT-CaM PPI inh 52.3
COc1ccc(C=CC(=O)c2cc(F)ccc2O)c(OC)c1	none
Cc1cc(NC(=O)CSc2nc3n[nH]c(C)c3c(=N)n2-c2ccc(Cl)c(C)c2)no1	none
CC(=O)NCC(=O)N1CCCC2(C1)Nc1ccccc1NC2=NCc1ccccc1 (stereo unspecified)	none
O=C1c2ccccc2C(=O)c2c1oc1c3c(ccc21)OCN(Cc1ccccc1)C3	none
O=C(CSc1nnc(NC(=O)C2(c3cccs3)CCCC2)s1)c1ccccc1	none
COc1cccc(C2CC(=O)Nc3n[nH]c(-c4ccccc4)c32)c1 (stereo unspecified)	none
OCC[n+]1c(-c2ccc(Br)cc2)csc1Nc1ccccc1	mHTT-CaM PPI inh 88
Cc1cccc([C@H]2[C@@H]3C=CCC[C@@]3(C)C(=O)N2Cc2ccccc2)c1	none
O=C(Nc1ncccc1O)c1c(O)c2cccc3c2n(c1=O)CC3	mHTT-CaM PPI inh 52
CC(=O)Nc1ccccc1NC(=O)c1ccccc1[N+](=O)[O-]	mHTT-CaM PPI inh 60
CN1C(=O)C(C(c2ccccc2)c2ccccc2)C(=O)N(C)C1=O	none
Cn1c(=O)cc2c3c(c(N4CCCCC4)ccc31)C(=O)c1ccccc1-2	mHTT-CaM PPI inh 55
CC1CCN(C(=O)C2CC(=O)N(CCc3c[nH]c4ccc(F)cc34)C2)CC1 (stereo unspecified)	none
Cn1c(C2CCN(C(=O)CCc3c[nH]c4ccccc34)C2)nc2ccncc21 (stereo unspecified)	none
CC(=NNC(N)=O)c1csc2ccccc12	none (no result: mHTT-CaM PPI inh)
N#Cc1c(SCC(=O)Nc2nccs2)sc2c(O)cc(=O)[nH]c12	mHTT-CaM PPI inh 51 (no result: Pf apPOL inh)
COc1ccc2[nH]cc(CCN3CC(C(=O)Nc4ccc(C)c(Cl)c4)CC3=O)c2c1 (stereo unspecified)	mHTT-CaM PPI inh 74.6
Cc1ccccc1C1CCCN1C(=O)Cc1ccc(Cl)cc1 (stereo unspecified)	mHTT-CaM PPI inh 58.0
Cc1ccc(-c2ncccc2O)cc1	none
O=C1C2CC(Br)C(Br)CC2C(=O)N1CC1CCCO1 (stereo unspecified)	none
COc1ccc(C2/C=C\CN(Cc3ccccc3)[C@@H](C)C(=O)N2Cc2ccc(F)cc2)cc1 (stereo partly specified)	mHTT-CaM PPI inh 73
Cc1ccc(N=Cc2c(C)c(Cl)c(C)c([N+](=O)[O-])c2O)c(O)c1	none
O=C(c1ccc(F)cc1)N1CCC(CCNS(=O)(=O)c2ccccc2Cl)CC1	none
CC1=NOC2(O)CC3C(C12)C3(C)C (stereo unspecified)	none (no result: mHTT-CaM PPI inh)
CCOc1cc(/C=C2/SC(=Nc3ccccc3)NC2=O)ccc1OC	none
CCOc1ncccc1C(=O)Nc1cccc(-c2ccc3nnc(C)n3n2)c1	none
Cc1ccnc(N2CCCC(C(=O)NCCN3CCC(Cc4ccccc4)CC3)C2)n1 (stereo unspecified)	none

Bioassay records (PubChem BioAssay)
